# Source: ChEMBL document CHEMBL1157539, “Thousands of chemical starting points for antimalarial lead identification” (Nature, 2010)
# Columns and labels:
# Format in all cases: functional
# Plasmodium falciparum [1] = assay: GSK_TCMDC: Inhibition of Plasmodium falciparum 3D7 in whole red blood cells, using parasite LDH activity as an index of growth. Test compounds present at 2uM
# Plasmodium falciparum [2] = assay: GSK_TCMDC: Inhibition of Plasmodium falciparum Dd2 in whole red blood cells, using parasite LDH activity as an index of growth. Test compounds present at 2uM
# HepG2 = assay: GSK_TCMDC: Percent inhibition of human HepG2 cell line. Test compounds present at 10uM.
structure (smiles),measurement,setting,value
Cc1cc(N2CCCN(C)CC2)nc(Nc2ccc(Br)cc2)n1,Inhibition,Plasmodium falciparum [1],94%
same,Inhibition,Plasmodium falciparum [2],14%
same,Inhibition,HepG2,8%
Cc1noc(C)c1-c1cccc(CNCc2ccc(-c3cccc(-c4nc5cc(F)ccc5[nH]4)c3)cc2)c1.O=C(O)C(F)(F)F,Inhibition,Plasmodium falciparum [1],100%
same,Inhibition,Plasmodium falciparum [2],84%
same,Inhibition,HepG2,37%
CCOc1ccccc1CON1C(N)=NC(N)=NC1(C)C,Inhibition,Plasmodium falciparum [1],90%
same,Inhibition,Plasmodium falciparum [2],1%
same,Inhibition,HepG2,66%
CCOc1cc(C(=O)NC2CC(C)(C)N(C)C(C)(C)C2)ccc1-c1nc2cc(Cl)c(Cl)cc2[nH]1,Inhibition,Plasmodium falciparum [1],100%
same,Inhibition,Plasmodium falciparum [2],49%
same,Inhibition,HepG2,64%
Cc1cccc2nc(-c3cccc(-c4cccc(NC(=O)CCc5c[nH]cn5)c4)c3)[nH]c12,Inhibition,Plasmodium falciparum [1],100%
same,Inhibition,Plasmodium falciparum [2],86%
same,Inhibition,HepG2,16%
O=C(COc1cnc2ccccc2n1)Nc1ccccc1Sc1ccc(Cl)cc1,Inhibition,Plasmodium falciparum [1],100%
same,Inhibition,Plasmodium falciparum [2],100%
same,Inhibition,HepG2,6%
COc1ccc(CCNCCCCCCNCCc2ccc(Cl)c3ccccc23)cc1OC.Cl,Inhibition,Plasmodium falciparum [1],100%
same,Inhibition,Plasmodium falciparum [2],28%
same,Inhibition,HepG2,100%
CNC(=O)C1Cc2c([nH]c3cc(Cl)ccc23)C2(CCN(CCc3ccccc3)CC2)N1 (stereo not given),Inhibition,Plasmodium falciparum [1],91%
same,Inhibition,Plasmodium falciparum [2],3%
same,Inhibition,HepG2,14%
COc1cc(Cc2cnc(N)nc2N)cc(OCc2cccc(C(=O)O)c2)c1OC.Cl,Inhibition,Plasmodium falciparum [1],92%
same,Inhibition,Plasmodium falciparum [2],0%
same,Inhibition,HepG2,8%
COc1ccc(CCNCCCCCCNCCc2ccc(Cl)cc2)c(Cl)c1OC.Cl,Inhibition,Plasmodium falciparum [1],100%
same,Inhibition,Plasmodium falciparum [2],4%
same,Inhibition,HepG2,88%
CN1CCN(Cc2ccc(-c3cc4nccc(Nc5ccc(Oc6ccccc6)cc5)c4cc3Cl)o2)CC1,Inhibition,Plasmodium falciparum [1],100%
same,Inhibition,Plasmodium falciparum [2],99%
same,Inhibition,HepG2,3%
COc1ccc(C=NN=c2cc[nH]c3ccccc23)c2ccccc12,Inhibition,Plasmodium falciparum [1],100%
same,Inhibition,Plasmodium falciparum [2],98%
same,Inhibition,HepG2,27%
COc1cc(C)c(NC(=O)c2cccc3c(=O)c(C)c(-c4ccccc4)oc23)cc1OC,Inhibition,Plasmodium falciparum [1],86%
same,Inhibition,Plasmodium falciparum [2],32%
same,Inhibition,HepG2,96%
CNc1nc(Nc2ccccc2C)nc2ccccc12.Cl,Inhibition,Plasmodium falciparum [1],100%
same,Inhibition,Plasmodium falciparum [2],81%
same,Inhibition,HepG2,17%
O=C(O)C(F)(F)F.O=c1[nH]c2ccc(Nc3nccc(NCCc4ccccc4)n3)cc2[nH]1,Inhibition,Plasmodium falciparum [1],100%
same,Inhibition,Plasmodium falciparum [2],6%
same,Inhibition,HepG2,0%
Cc1ccccc1Cn1c(CN2CCC(C(=O)NC3CC3)CC2)cc2ccccc21,Inhibition,Plasmodium falciparum [1],97%
same,Inhibition,Plasmodium falciparum [2],96%
same,Inhibition,HepG2,7%
COc1ccc2ncc(C#N)c(CCN3C4CCC3CC(NCc3ccc5c(n3)NC(=O)CS5)C4)c2c1.Cl (stereo not given),Inhibition,Plasmodium falciparum [1],95%
same,Inhibition,Plasmodium falciparum [2],27%
same,Inhibition,HepG2,6%
Cc1c(CC(=O)N(C)C2CCN(CCCCCNC(=O)/C=C/c3ccc(Cl)c(Cl)c3)CC2)sc2ccc(Cl)cc12,Inhibition,Plasmodium falciparum [1],95%
same,Inhibition,Plasmodium falciparum [2],9%
same,Inhibition,HepG2,93%
O=C(NCCCCN1CCN(c2cccc3ccccc23)CC1)c1ccc(NC(=O)c2ccc(Cl)cc2)cc1,Inhibition,Plasmodium falciparum [1],100%
same,Inhibition,Plasmodium falciparum [2],64%
same,Inhibition,HepG2,38%
C=CCc1ccc(C2CCN(CCCCNC(=O)c3ccc(NC(=O)c4ccc(Cl)cc4)cc3)CC2)cc1,Inhibition,Plasmodium falciparum [1],100%
same,Inhibition,Plasmodium falciparum [2],97%
same,Inhibition,HepG2,27%
COc1ccc(C(C)Nc2nc(N)c3cc(OC)c(OC)cc3n2)cc1.Cl (stereo not given),Inhibition,Plasmodium falciparum [1],100%
same,Inhibition,Plasmodium falciparum [2],28%
same,Inhibition,HepG2,23%
CN1CCN(c2ccc(-c3cccc(NC(=O)c4cccc([N+](=O)[O-])c4)c3)nn2)CC1,Inhibition,Plasmodium falciparum [1],99%
same,Inhibition,Plasmodium falciparum [2],35%
same,Inhibition,HepG2,21%
Cc1cc(NCCC(=O)NCCOc2ccccc2)nc(NCCc2ccc(F)cc2)n1.O=C(O)C(F)(F)F,Inhibition,Plasmodium falciparum [1],97%
same,Inhibition,Plasmodium falciparum [2],4%
same,Inhibition,HepG2,14%
Cc1noc(C)c1C(=O)N1CCc2cc3nccc(N4CCN5CCC[C@H]5C4)c3cc21,Inhibition,Plasmodium falciparum [1],93%
same,Inhibition,Plasmodium falciparum [2],9%
same,Inhibition,HepG2,7%
O=C(Nc1cccc(F)c1)N1CCC(NS(=O)(=O)c2ccc(Br)cc2)CC1,Inhibition,Plasmodium falciparum [1],93%
same,Inhibition,Plasmodium falciparum [2],23%
same,Inhibition,HepG2,4%
O=C(Nc1ccccc1)c1ccc(N2CCC(COc3cccc(C(F)(F)F)c3)CC2)nc1,Inhibition,Plasmodium falciparum [1],96%
same,Inhibition,Plasmodium falciparum [2],83%
same,Inhibition,HepG2,11%
COc1ccc2nccc(N(C)CC3(O)CCN(CCc4ccc5c(c4)OCCO5)CC3)c2n1.Cl,Inhibition,Plasmodium falciparum [1],100%
same,Inhibition,Plasmodium falciparum [2],96%
same,Inhibition,HepG2,15%
COc1ccccc1CNc1nc(Nc2ccccc2C)nc2ccccc12,Inhibition,Plasmodium falciparum [1],100%
same,Inhibition,Plasmodium falciparum [2],67%
same,Inhibition,HepG2,24%
COc1cc(F)c2ncc(Cl)c(C(O)CN3CCC(NC(=O)c4ccc5c(c4)NC(=O)CS5)CC3)c2c1.Cl (stereo not given),Inhibition,Plasmodium falciparum [1],98%
same,Inhibition,Plasmodium falciparum [2],68%
same,Inhibition,HepG2,15%
COc1cc2c(cc1NS(=O)(=O)c1ccc(OCc3ccc(Br)cc3)cc1)CCN(C1CCC1)CC2.Cl,Inhibition,Plasmodium falciparum [1],94%
same,Inhibition,Plasmodium falciparum [2],30%
same,Inhibition,HepG2,36%
COc1ccc2ccccc2c1CCCCN1CCN(CC(c2ccc(F)cc2)N2CCC2)CC1.O=C(O)C(F)(F)F (stereo not given),Inhibition,Plasmodium falciparum [1],98%
same,Inhibition,Plasmodium falciparum [2],51%
same,Inhibition,HepG2,51%
CC1CN(Cc2ccccc2)CCN1c1ccc(NC(=O)c2cccs2)cc1.O=C(O)C(F)(F)F (stereo not given),Inhibition,Plasmodium falciparum [1],96%
same,Inhibition,Plasmodium falciparum [2],96%
same,Inhibition,HepG2,0%
O=C(NCCN1Cc2ccccc2C1=O)c1ccc(Oc2ccc(C(=O)NCCN3Cc4ccccc4C3=O)cc2)cc1,Inhibition,Plasmodium falciparum [1],99%
same,Inhibition,Plasmodium falciparum [2],95%
same,Inhibition,HepG2,27%
CC(C)N(C(=O)CSc1nc2cc(Cl)ccc2c(=O)n1Cc1ccccc1)C(C)C,Inhibition,Plasmodium falciparum [1],100%
same,Inhibition,Plasmodium falciparum [2],97%
same,Inhibition,HepG2,0%
O=C(/C=C/c1ccc(Cl)c(Cl)c1)NCCCCCN1CCC(NC(=O)Nc2ccc(F)cc2F)CC1,Inhibition,Plasmodium falciparum [1],100%
same,Inhibition,Plasmodium falciparum [2],23%
same,Inhibition,HepG2,14%
CNC(=O)c1ccc2nc(C3CC3)n(CC3CCN(S(=O)(=O)c4cccc(Cl)c4)CC3)c2c1.O=C(O)C(F)(F)F,Inhibition,Plasmodium falciparum [1],100%
same,Inhibition,Plasmodium falciparum [2],100%
same,Inhibition,HepG2,0%
CC(C)CCNC(=O)c1cnc2c(O)cccc2c1Nc1cccc(NC(=O)c2ccc(F)cc2)c1.O=C(O)C(F)(F)F,Inhibition,Plasmodium falciparum [1],93%
same,Inhibition,Plasmodium falciparum [2],43%
same,Inhibition,HepG2,51%
COc1ccc(CNCc2ccc(-c3cccc(-c4nc5cc(C(F)(F)F)ccc5[nH]4)c3)cc2)cc1.O=C(O)C(F)(F)F,Inhibition,Plasmodium falciparum [1],100%
same,Inhibition,Plasmodium falciparum [2],100%
same,Inhibition,HepG2,59%
Cc1cccc(NC(=O)NCc2ccccc2)n1,Inhibition,Plasmodium falciparum [1],97%
same,Inhibition,Plasmodium falciparum [2],2%
same,Inhibition,HepG2,14%
CCc1ccc(NC(=O)c2ccc(CN3CCCN(Cc4cccs4)CC3)cc2)cc1.O=C(O)C(F)(F)F,Inhibition,Plasmodium falciparum [1],87%
same,Inhibition,Plasmodium falciparum [2],0%
same,Inhibition,HepG2,57%
O=C(Nc1cccc(-c2cccc(-c3nc4ccccc4[nH]3)c2)c1)Nc1ccc(Cl)c(Cl)c1,Inhibition,Plasmodium falciparum [1],100%
same,Inhibition,Plasmodium falciparum [2],98%
same,Inhibition,HepG2,78%
O=C(NC1CCN(c2ccnc3cc(Cl)ccc23)C1)c1ccc(C(F)(F)F)cc1.O=C(O)C(F)(F)F (stereo not given),Inhibition,Plasmodium falciparum [1],100%
same,Inhibition,Plasmodium falciparum [2],57%
same,Inhibition,HepG2,37%
O=c1cc(NCCCNCc2ccc(C(F)(F)F)c(F)c2)[nH]c2ccccc12,Inhibition,Plasmodium falciparum [1],93%
same,Inhibition,Plasmodium falciparum [2],26%
same,Inhibition,HepG2,5%
Cc1cc(C2CCN(CCCCNC(=O)c3ccc(NC(=O)c4ccc(Cl)cc4)cc3)CC2)c(C)cc1OCCN(C)C,Inhibition,Plasmodium falciparum [1],100%
same,Inhibition,Plasmodium falciparum [2],77%
same,Inhibition,HepG2,18%
Cc1ccc(NC(=O)c2ccc(N3CCN(c4ccncc4)CC3)cn2)cc1F.O=C(O)C(F)(F)F,Inhibition,Plasmodium falciparum [1],98%
same,Inhibition,Plasmodium falciparum [2],77%
same,Inhibition,HepG2,2%
Cc1ccc(C2=NNC3(S2)C(=O)Nc2ccc(C)cc23)cc1 (stereo not given),Inhibition,Plasmodium falciparum [1],95%
same,Inhibition,Plasmodium falciparum [2],89%
same,Inhibition,HepG2,35%
COc1ccc2nc(C)cc(N/N=C/c3ccc([N+](=O)[O-])cc3)c2c1,Inhibition,Plasmodium falciparum [1],100%
same,Inhibition,Plasmodium falciparum [2],70%
same,Inhibition,HepG2,0%
COc1ccc(C2CCN(CCN3CCC(NC(=O)c4cccc(-c5ccncc5)c4)CC3)CC2)c(OC)c1,Inhibition,Plasmodium falciparum [1],94%
same,Inhibition,Plasmodium falciparum [2],24%
same,Inhibition,HepG2,7%
Cc1ccc2c(=O)cc(CCc3cccc(F)c3F)n(CC(=O)N(Cc3ccc(-c4ccc(C(F)(F)F)cc4)cc3)C3CCN(C(C)C)CC3)c2n1.O=C(O)C(O)C(O)C(=O)O,Inhibition,Plasmodium falciparum [1],100%
same,Inhibition,Plasmodium falciparum [2],49%
same,Inhibition,HepG2,58%
COc1cc(-c2nc(-c3ccncc3)c(-c3ccc4c(c3)CCC4=NO)[nH]2)ccc1OCCN1CCN(C)CC1.Cl,Inhibition,Plasmodium falciparum [1],99%
same,Inhibition,Plasmodium falciparum [2],77%
same,Inhibition,HepG2,53%
CC(C)C[C@H](NC(=O)c1ccc(OCCN2CCOCC2)cc1)C(=O)N[C@H](/C=N/NC(=O)OC(C)(C)C)CCc1ccccc1,Inhibition,Plasmodium falciparum [1],96%
same,Inhibition,Plasmodium falciparum [2],87%
same,Inhibition,HepG2,8%
O=C(Nc1ccc(Cl)cc1)Nc1cccc(-c2ccc(-c3nc4ccccc4[nH]3)cc2)c1,Inhibition,Plasmodium falciparum [1],87%
same,Inhibition,Plasmodium falciparum [2],6%
same,Inhibition,HepG2,19%
CS(=O)(=O)NCCCNCc1ccc(-c2ccc(-c3nc4cc(F)ccc4[nH]3)s2)cc1.O=C(O)C(F)(F)F,Inhibition,Plasmodium falciparum [1],95%
same,Inhibition,Plasmodium falciparum [2],30%
same,Inhibition,HepG2,23%
CCCCCN1CCCC1CNS(=O)(=O)c1cccc(C(=O)Nc2cccc(C(F)(F)F)c2)c1.O=C(O)C(F)(F)F (stereo not given),Inhibition,Plasmodium falciparum [1],96%
same,Inhibition,Plasmodium falciparum [2],12%
same,Inhibition,HepG2,15%
CCCCOc1c(CNCCCCCCNCc2ccc3ccccc3c2OCCCC)ccc2ccccc12.CS(=O)(=O)O,Inhibition,Plasmodium falciparum [1],96%
same,Inhibition,Plasmodium falciparum [2],89%
same,Inhibition,HepG2,99%
C(=Cc1nc2ccccc2s1)c1ccc2c(c1)OCCO2.Cl,Inhibition,Plasmodium falciparum [1],98%
same,Inhibition,Plasmodium falciparum [2],96%
same,Inhibition,HepG2,13%
Cc1ncccc1C(=O)Nc1cccc(-c2cccc(-c3nc4cc(C(F)(F)F)ccc4[nH]3)c2)c1,Inhibition,Plasmodium falciparum [1],96%
same,Inhibition,Plasmodium falciparum [2],30%
same,Inhibition,HepG2,34%
CCN(CCCN1CCCCC1)c1cc(C)nc(Nc2cc(Br)ccc2C)n1.O=C(O)C(F)(F)F,Inhibition,Plasmodium falciparum [1],98%
same,Inhibition,Plasmodium falciparum [2],39%
same,Inhibition,HepG2,32%
COc1cc(C2=NN(S(=O)(=O)c3c(C)cc(C)cc3C)CCCC2)ccc1Cl,Inhibition,Plasmodium falciparum [1],85%
same,Inhibition,Plasmodium falciparum [2],76%
same,Inhibition,HepG2,9%
N=C(N)Nc1ccc(C(=O)O)c(O)c1,Inhibition,Plasmodium falciparum [1],94%
same,Inhibition,Plasmodium falciparum [2],1%
same,Inhibition,HepG2,0%
